The text below walks through data of PubChem BioAssay (NCATS).

A number with no mark means an inactive call. The call rests on the fitted dose curve.
Potency means the concentration at half of the fitted maximal effect.

Chain of Glucocorticoid receptor (Homo sapiens) (P04150 whole entry, looked up): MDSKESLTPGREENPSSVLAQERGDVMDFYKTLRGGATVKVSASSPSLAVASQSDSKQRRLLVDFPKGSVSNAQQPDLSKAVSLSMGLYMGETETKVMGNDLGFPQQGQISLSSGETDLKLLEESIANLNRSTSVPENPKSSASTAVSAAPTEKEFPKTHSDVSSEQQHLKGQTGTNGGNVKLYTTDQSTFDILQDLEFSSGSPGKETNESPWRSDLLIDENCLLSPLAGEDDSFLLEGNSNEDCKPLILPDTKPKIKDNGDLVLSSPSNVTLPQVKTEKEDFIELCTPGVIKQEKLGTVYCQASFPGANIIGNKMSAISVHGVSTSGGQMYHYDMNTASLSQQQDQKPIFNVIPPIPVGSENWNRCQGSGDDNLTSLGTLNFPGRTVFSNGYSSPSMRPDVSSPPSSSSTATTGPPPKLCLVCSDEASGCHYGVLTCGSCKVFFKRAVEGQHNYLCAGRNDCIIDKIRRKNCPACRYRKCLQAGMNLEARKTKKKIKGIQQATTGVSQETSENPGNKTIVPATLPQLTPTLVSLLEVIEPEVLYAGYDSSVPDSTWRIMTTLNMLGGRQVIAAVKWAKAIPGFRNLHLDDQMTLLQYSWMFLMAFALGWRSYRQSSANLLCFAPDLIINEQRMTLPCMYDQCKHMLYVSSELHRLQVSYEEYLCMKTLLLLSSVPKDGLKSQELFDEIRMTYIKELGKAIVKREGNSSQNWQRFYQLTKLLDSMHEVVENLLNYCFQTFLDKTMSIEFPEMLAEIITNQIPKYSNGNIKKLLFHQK

For this assay, the target named is Glucocorticoid receptor (Homo sapiens) (UniProt P04150). In words: GR-EFC Redistribution (AID 451). As to conditions: CHO-K1 GR-EFC translocation, beta-gal luminescence, 2 h. An excerpt:
NIH Molecular Libraries Screening Centers Network [MLSCN]
NIH Chemical Genomics Center [NCGC]
The glucocorticoid receptor (GR) is a cytoplasmic receptor that belongs to the nuclear receptor family of ligand-dependent transcription factors. Upon glucocorticoid binding to its receptor, the glucocorticoid-GR complex translocates into the nucleus, where it binds as a dimer to specific DNA sequences (glucocorticoid response elements), enhancing or suppressing transcription of a wide variety of glucocorticoid-responsive genes. In addition to their important roles in normal physiology and metabolism, glucocorticoids are administered exogenously as treatments for a wide variety of allergic, autoimmune, and neoplastic conditions. Identification of compounds that modulate aspects of GR signalling would be useful in dissecting glucocorticoid response pathways as well as developing GR modulators with more targeted clinical effects.
Traditionally, GR modulators have been identified using receptor binding or direct transactivation assays. However, assays for glucocorticoid-dependent nuclear translocation can also be used to screen for compounds affecting GR signaling.
Immunocytochemical staining has been used to assay for GR translocation, but is not suitable for high throughout screening due to the multiple reagent addition and wash steps required. Recently, a novel cell-based GR assay in Enzyme Fragment Complementation (EFC) format was developed by DiscoveRx (Fremont, CA). The assay uses EFC of b-galactosidase (b-gal) as an indicator of GR-translocation in engineered CHO-K1 biosensor cells. The enzyme acceptor (EA) fragment of b-gal resides in the nucleus , as designed through the use of a proprietary set of sequence additions and modifications. The small peptide enzyme donor (ED) fragment of b-gal is fused directly to the C-terminus of GR, and is localized in the cytoplasm is the absence of receptor signaling. Upon binding to a GR ligand, the complex translocates to the nucleus, where intact enzyme activity is restored by complementation and b-gal activity is detected. We optimized this GR-EFC assay in homogenous 1536-well plate assay format for high throughput screening.
NCGC Assay Protocol Summary:
CHO-K1 cells stably expressing NLS-enzyme acceptor fragment (EA) of b-gal and GR-enzyme donor (ED) fragment of b-gal were maintained in F12 medium (Invitrogen, Carlsbad, CA) at 37 Celsius degrees under a humidified atmosphere containing 5% CO2 and 95% air. The medium contained 10% FBS, 2 mM L-glutamine, 50 U/ml penicillin 50 ug/ml streptomycin, and 250 ug/ml hygromycin and 500 ug/ml G418 (Invitrogen).
GR-translocation was measured beta-gal enzyme activity using the PathHunter Detection Kit containing cell membrane permeablizing reagent and beta-gal substrate (DiscoveRx, Fremont, CA). All compounds were screened as titrations from 0.6 nM to 46 uM final concentration. The assay was performed in 1536-well format as follows:
5 uL cell suspension (1,000 cells)/well
Incubation at 37 Celsius degrees for two hours
1.25 uL 1X detection buffer from the kit supplied by DiscoveRx
Incubation at room temperature for one hour
Read plate in luminescence mode in ViewLux plate reader (PerkinElmer)
Keywords: NIH Roadmap, MLSCN, MLI, MLSMR, GR-EFC, GREFC, qHTS, NCGC
In the case of `COc1cccc(Nc2ncc3nc(-c4ccccc4)c(=O)n(C[C@H]4CCCO4)c3n2)c1`, the Potency was more than 46 µM.

Regarding `COc1ccc(NC(=O)N2CCCC3(CCN(S(C)(=O)=O)CC3)C2)cc1`, the Potency is more than 46 µM.

On to `COCCn1c(=O)c(CCc2ccccc2)nc2cnc(N3CCNCC3)nc21`, for which the Potency was more than 46 µM.

On to `CN(Cc1ccco1)c1ncnc2ccc(-c3cccnc3)cc12`, for which the Potency is more than 46 µM.

Consider `COCCn1c(=O)cnc2cnc(OC)nc21`, for which the Potency is more than 46 µM.

Consider `CN(C)c1ncc2nc(-c3cccs3)c(=O)n(C[C@H]3CCCO3)c2n1`, for which the Potency was more than 46 µM.

In the case of `Cn1cccc1C(=O)N1CCC[C@@]2(CCN(c3ccccn3)C2)C1`, the Potency was more than 46 µM.

Regarding `COc1ccc(NC(=O)N2CC[C@@]3(CCCN(C(=O)c4cnccn4)C3)C2)cc1`, the Potency was more than 46 µM.

As to `Clc1ccccc1-c1cncnc1NCc1cccs1`, the Potency was more than 46 µM.

Regarding `O=C(Nc1ccccc1)N1CC2(CCN(C(=O)c3ccco3)CC2)C1`, the Potency is more than 46 µM.

As to `Cn1cc(-c2nc3cncnc3n(-c3ccccc3)c2=O)c2ccccc21`, the Potency is more than 46 µM.

On to `Cc1cccc(CNc2ncnc3ccc(-c4ccoc4)cc23)c1`, for which the Potency is more than 46 µM.

As for `c1ccc(CNc2ncnc3ccc(-c4cccnc4)cc23)cc1`, the Potency was more than 46 µM.

In the case of `CCNc1ncc2nc(C)c(=O)n(C3CC3)c2n1`, the Potency is more than 46 µM.

Turning to `Cn1cccc1C(=O)N1CCC[C@@]2(CCN(Cc3cc(C(F)(F)F)cc(C(F)(F)F)c3)C2)C1`, the Potency was more than 46 µM.

Consider `Cc1nc2cnc(N(C)C)nc2n(CCC#N)c1=O`, for which the Potency was more than 46 µM.

For the compound `O=C(c1cccc(F)c1)N1CCC2(CCN(Cc3cc(C(F)(F)F)cc(C(F)(F)F)c3)CC2)CC1`, the Potency was more than 46 µM.

With `COCCn1c(=O)cnc2cnc(Oc3ccc(OC)cc3)nc21`, the Potency was more than 46 µM.

Take `Cc1noc(C)c1C(=O)N1CCC2(CCCN(C(c3ccccc3)c3ccccc3)C2)CC1`: the Potency is more than 46 µM.

Consider `CC(C)CN1CC[C@@]2(CCCN(C(=O)c3csnn3)C2)C1`, for which the Potency was more than 46 µM.

Take `c1csc(CNc2ccnc(-c3ccoc3)n2)c1`: the Potency was more than 46 µM.

In the case of `O=C(c1cnccn1)N1CCC2(CC1)CCN(C(c1ccccc1)c1ccccc1)CC2`, the Potency was more than 46 µM.

As to `N#Cc1cccc(-c2nc3cnc(N4CCOCC4)nc3n(C3CC3)c2=O)c1`, the Potency was more than 46 µM.

For `O=S(=O)(c1ccccc1)N1CCC[C@@]2(CCN(c3ccccc3)C2)C1`, the Potency was more than 46 µM.

For `N#CCCn1c(=O)c(-c2cccc(C#N)c2)nc2cnc(N3CCOCC3)nc21`, the Potency is more than 46 µM.

Consider `CC(=O)N1CCC2(CC1)CN(Cc1ccccc1)C2`, for which the Potency is more than 46 µM.

For the compound `O=C(Nc1cccc(F)c1)N1CCC2(CC1)CCN(C(=O)c1cnccn1)CC2`, the Potency was more than 46 µM.

Consider `O=c1c(-c2ccc(Cl)cc2)nc2cnc(N3CCOCC3)nc2n1C[C@H]1CCCO1`, for which the Potency is more than 46 µM.

With `Cn1cc(-c2nc3cnc(N4CCNCC4)nc3n(CCC#N)c2=O)c2ccccc21`, the Potency is more than 46 µM.

For the compound `CCNc1ncc2nc(CCc3ccccc3)c(=O)n(CCOC)c2n1`, the Potency is more than 46 µM.

As for `COCCNc1cc(-c2ccccc2CN(C)C)ncn1`, the Potency is more than 46 µM.

With `COCCNc1ncncc1-c1ccccc1OC`, the Potency is more than 46 µM.

As for `COC(=O)c1c(-c2cc(OC)c(OC)c(OC)c2)c2ccc(OCc3ccccn3)cc2c(=O)n1-c1ccc(N)cc1`, the Potency was more than 46 µM.

As for `Cc1cnc(CNc2ccnc(-c3ccccc3CN(C)C)n2)cn1`, the Potency is more than 46 µM.

`COC(=O)N1CCC2(CCCN(c3ccc(-c4ccccc4)cc3)C2)CC1`: the Potency is more than 46 µM.

Regarding `Cc1cccc(CNc2ncnc3ccc(-c4cccnc4)cc23)c1`, the Potency is more than 46 µM.

Take `CC(C)NC(=O)N1CC2(CCN(C(=O)c3ccncc3)CC2)C1`: the Potency was more than 46 µM.

As to `COc1ccc(Oc2ncc3nc(-c4ccc(OC)cc4)c(=O)n(C4CC4)c3n2)cc1`, the Potency is more than 46 µM.

As for `COCCNc1cc(-c2ccccc2C)ncn1`, the Potency was more than 46 µM.

For the compound `COCCNc1cc(-c2c(C)noc2C)ncn1`, the Potency is more than 46 µM.
